# Measurements: PubChem BioAssay (NCATS)
# Inconclusive results are not listed. Calls of active or inactive are those of the source. Calls follow the shape of the dose curve; as a rule, active = well fitted inhibition curve with a large enough effect; inconclusive = small, poorly fitted or top-dose-only effect; inactive = flat fitted curve, though single readings scatter.
# System: Zika virus NS2B-NS3 protease
# Test: Primary screen GU AMC qHTS for Zika virus inhibitors (AID 1347154);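 also: 0% = no-inhibitor control and -100% = no-enzyme control; nearly all actives have a fitted effect of over 70% in size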
# Conditions: Zika NS2B-NS3 unlinked protease, AMC fluorogenic substrate; series mostly up to 54.1 µM; activity change, negative = inhibition: at the top concentration
# In short: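 Unlinked Zika NS2B hydrophilic domain–NS3 protease complex at 25 nM in 10 mM Tris-HCl pH 8.0, 0.01% Tween 20, with an AMC peptide substrate. Fluorescence change (340/450 nm) over 15 min at room temperature, normalized to controls, fitted to 4-parameter Hill.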
SMILES,"activity change, negative = inhibition",Potency
C=C1C(=O)OC(CCCCCCCC)C1C(=O)O (stereo not given),3.3% (inactive),
O=c1c(-c2ccc(O)cc2)coc2cc(OC3O[C@H](CO)[C@H](O)[C@H](O)[C@H]3O)cc(O)c12 (stereo not given in full),-18.5% (inactive),
NC[C@@H]1O[C@@H](O[C@H]2[C@@H](O)[C@H](O[C@@H]3[C@@H](O)[C@@H](N)C[C@H](N)[C@H]3O[C@H]3O[C@H](CN)[C@@H](O)[C@@H](O)[C@H]3N)O[C@H]2CO)[C@H](N)[C@@H](O)[C@@H]1O,-2.67% (inactive),
CCN(CC)CCOc1ccc(C(=C(Cl)c2ccccc2)c2ccccc2)cc1,5.42% (inactive),
CN(C)CCC=C1c2ccccc2COc2ccc(CC(=O)O)cc21,0.0627% (inactive),
CC(C)C(C)C=CC(C)C1CCC2C3=CC=C4CC(O)CCC4(C)C3CCC21C (stereo not given),-5.01% (inactive),
C[C@@H]1CCN(C(=O)CC#N)C[C@H]1N(C)c1ncnc2[nH]ccc12,-3.66% (inactive),
C[C@]12CC[C@@H]3c4ccc(O)cc4CC[C@H]3[C@H]1C[C@@H](O)[C@H]2O,6.48% (inactive),
O=C(CCc1ccc(O)cc1)c1c(O)cc(O)cc1O[C@@H]1O[C@H](CO)[C@H](O)[C@H](O)[C@H]1O,-4.96% (inactive),
Cn1cc(C=C2C(=O)Nc3cccnc32)c2ccccc21,10.9% (inactive),
c1ccc2c(Cc3c[nH]c4ccccc34)c[nH]c2c1,-6.38% (inactive),
COc1ccc(-c2oc3c(CC=C(C)C)c(OC4O[C@H](CO)[C@@H](O)[C@H](O)[C@@H]4O)cc(O)c3c(=O)c2OC2O[C@@H](C)[C@H](O)[C@@H](O)[C@@H]2O)cc1 (stereo not given in full),-13% (inactive),
CC=CC[C@@H](C)C(=O)[C@H]1C(=O)N[C@@H](C(C)C)C(=O)N(C)CC(=O)N(C)[C@@H](CC(C)C)C(=O)N[C@@H](C(C)C)C(=O)N(C)[C@@H](CC(C)C)C(=O)N[C@@H](C)C(=O)N[C@H](C)C(=O)N(C)[C@@H](CC(C)C)C(=O)N(C)[C@@H](CC(C)C)C(=O)N(C)[C@@H](C(C)C)C(=O)N1C,-8.07% (inactive),
O=C(OCC#CCSc1nnc(-c2cccc3ccccc23)o1)c1cc2ccccc2s1,-4.95% (inactive),
NC(CO)(CO)CCc1ccc(Sc2cccc(OCc3ccccc3)c2)cc1Cl,4.67% (inactive),
CON=C(C(=O)N[C@@H]1C(=O)N2C(C(=O)OCOC(=O)C(C)(C)C)=C(C=Cc3scnc3C)CS[C@H]12)c1csc(N)n1,12.5% (inactive),
N[C@H](CSC(c1ccccc1)(c1ccccc1)c1ccccc1)C(=O)O,,inactive
c1cc(-c2sc(-c3ccncc3)c(-c3ccncc3)c2-c2ccncc2)ccn1,-0.495% (inactive),

SMILES,"activity change, negative = inhibition",Potency
Nc1nc(F)nc2c1ncn2[C@@H]1O[C@H](COP(=O)(O)O)[C@@H](O)[C@H]1O,1.98% (inactive),
CC(C)(C)C(=O)Oc1ccc2c(c1)nc(NC(=O)c1cccc([N+](=O)[O-])c1)n2CCCO,11.9% (inactive),
CC[C@H]1OC(=O)[C@H](C)[C@@H](O[C@H]2C[C@@](C)(OC)[C@@H](O)[C@H](C)O2)[C@H](C)[C@@H](O[C@@H]2O[C@H](C)C[C@H](N(C)C)[C@@H]2O)[C@](C)(O)C[C@@H](C)CN(C)[C@H](C)[C@@H](O)[C@]1(C)O,0.969% (inactive),
CC(C)n1cnc2c(NCCCCCCNC(=O)OC(C)(C)C)nc(NCCO)nc21,-12.6% (inactive),
COc1cc(NC(=O)c2ccc(-c3ccc(Cl)cc3)o2)cc(OC)c1,7.29% (inactive),
COc1ccc(-n2c(C)c([N+](=O)[O-])c3ccc(O)cc32)cc1,2.69% (inactive),
Oc1ccc(C2=Cc3ccc(O)cc3OC2)cc1,-0.671% (inactive),
NC1CCC(Nc2nc(Nc3ccc(C(=O)N4CCCCC4)cc3)c3ncn(-c4cccc(F)c4)c3n2)CC1 (stereo not given),2.5% (inactive),
CCC(=O)O[C@]1(C(=O)CO)CC[C@H]2[C@@H]3CCC4=CC(=O)CC[C@]4(C)[C@@H]3CC[C@@]21C,-3.46% (inactive),
O=c1cc(-c2cccc3c2Sc2ccccc2S3)oc(N2CCOCC2)c1,-18.9% (inactive),
Cc1c[nH]c(C=C2C(=O)Nc3ccccc32)c1CCC(=O)O,-16.6% (inactive),
O=C(Nc1cc(Cl)cc2c1[nH]c1cnccc12)c1cccnc1,-4.24% (inactive),
N#CC1(c2ccc(NC(=O)c3cccnc3NCc3ccncc3)cc2)CCCC1,-4.91% (inactive),
Cc1ccc(/C=N/NC(=O)c2ccccc2Oc2ccccc2)o1,-12.9% (inactive),
CCOC1OC(=O)C[C@H]1NC(=O)[C@@H]1CCCN1C(=O)[C@@H](NC(=O)c1ccc(N)c(Cl)c1)C(C)(C)C (stereo not given in full),7.2% (inactive),
Cc1c(O)cccc1C(=O)N[C@@H](CSc1ccccc1)[C@H](O)CN1C[C@H]2CCCC[C@@H]2C[C@@H]1C(=O)NC(C)(C)C,-5.65% (inactive),
Cc1ccc([C@@H]2O[C@H](CO)[C@@H](O)[C@H](O)[C@@H]2O)cc1Cc1ccc(-c2ccc(F)cc2)s1,7.91% (inactive),
